This is an account of results in PubChem BioAssay (NCI).

The structures appear in SMILES notation. Compounds without any hit were thinned out: in the full panel of roughly 83,000, 20% have a hit.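 Note: values are percent growth. 100 is the growth of untreated cells, values between 100 and 0 indicate rising inhibition; between -100 and 0 indicates cell death.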 Values without a mark were called inactive. Active and inactive are the calls of the source. Rule for the calls: active = growth percent below 10; inactive = the rest.

This experiment concerns HL-60(TB) leukemia. The experiment can be described thus: NCI-60 one-dose screen, 48 h (100 = growth as untreated, 0 = no growth, -100 = all killed). To be noted: 10 µM unless noted.
With `O=C(CSc1nnc(-c2ccc(-c3nc4ccccc4[nH]3)cc2)o1)Nc1ccc(Cl)cc1`, the growth was 37.6%. As to `COc1cc(C2CC(c3ccc(S(=O)(=O)NCCNc4nc(Nc5ccc(F)cc5)nc(N(C)C)n4)cc3)=Nc3c(N)nc(N)nc3N2)cc(OC)c1OC` (stereo unspecified), the growth is 80.3%. The value for `COC(=O)c1c(C(=O)OC)c2n(c1C)[C@@H]([C@@H](C)[C@H]1CC[C@H]3[C@@H]4CCC5=CC(=O)CC[C@]5(C)[C@H]4CC[C@]13C)SC2` was 7% (active); that for `Fc1ccc(N2CC(Cn3c(C(F)(F)F)cc4c(Cl)ncnc43)C2)c(F)c1` was -40.3% (active); that for `O=C(/C=C/c1cccc(OCc2ccccc2)c1)c1nc2ccccc2[nH]1` was 5.75% (active). The value for `C=C1CC[C@@H]2[C@]3(C)COC(c4cn[nH]c4-c4ccc(Br)cc4)O[C@@H]3CC[C@@]2(C)[C@@H]1C/C=C1/C(=O)OCC1O` (stereo partly specified) was -8.14% (active). Consider `CN(C)c1nc(NCCNS(=O)(=O)c2ccc(C(=O)/C=C/c3ccc(C(F)(F)F)cc3)cc2)nc(Nc2ccc(F)cc2)n1`, for which the growth is -21.8% (active).

`O=C(Nc1cccc([N+](=O)[O-])c1)Nc1cccc([N+](=O)[O-])c1`: the growth was 92.4%. As for `Cc1cccc(-c2nc(Nc3ccccc3C(=O)O)c3ccccc3n2)c1`, the growth is 39.4%. For `COc1ccc2c(c1)c(-c1cc3nc(-c4cn(C)c5ncc(Br)cc45)cc(N)n3n1)cn2C` the value was -59.7% (active); for `Cn1cc(NC(=O)c2cc(NC(=O)c3ccc(/C=C/c4ccccc4)cc3)cn2C)cc1C(=O)NCCCN1CCOCC1`, -37.6% (active).
